# Results taken from article PMC9911399, “Two distinct binding modes provide the RNA-binding protein RbFox with extraordinary sequence specificity”.
# Positions count from the first letter of the chain named. The full ranking holds about 16,000 sequences; the median of “ka relative to ugcaugu” is about 0.096, and the highest 2% start at about 0.35. What follows is part of a selection rich in the highest values, with near analogues and random picks from the rest.
# T1: RBFOX1 RRM RbFoxmut (Fox-RRM*) (Homo sapiens, UniProt Q9NWB1 109-208, R118D;E147R;N151S;E152T)
# T1 sequence: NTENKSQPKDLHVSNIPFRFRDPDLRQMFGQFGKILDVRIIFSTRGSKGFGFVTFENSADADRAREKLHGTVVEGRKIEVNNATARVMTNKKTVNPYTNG
# B1: ACUUAUG (DNA:RNA)
# RNA: GGGAGACCGGAAUUCAGAUUGUCCACUUAUGUUAAAUCCCGUCGUAGCCACCA
# DNA 1: CAATCTGAATTCCGGTCTCCC
# DNA 2: TGGTGGCTACGACGGGATT
# B2: UCCAUGA (DNA:RNA)
# RNA: B1 RNA with A25U, U27C, U28A, A29U, U30G, G31A
# DNA 1: CAATCTGAATTCCGGTCTCCC
# DNA 2: TGGTGGCTACGACGGGATT
# B3: GGAGUCA (DNA:RNA)
# RNA: GGGAGACCGGAAUUCAGAUUGUCCGGAGUCAUUAAAUCCCGUCGUAGCCACCA
# DNA 1: CAATCTGAATTCCGGTCTCCC
# DNA 2: TGGTGGCTACGACGGGATT
# B4: CCAACAG (DNA:RNA)
# RNA: B1 RNA with A25C, U27A, U28A, A29C, U30A
# DNA 1: CAATCTGAATTCCGGTCTCCC
# DNA 2: TGGTGGCTACGACGGGATT
# B5: ACGGAGA (DNA:RNA)
# RNA: B1 RNA with U27G, U28G, U30G, G31A
# DNA 1: CAATCTGAATTCCGGTCTCCC
# DNA 2: TGGTGGCTACGACGGGATT
# B6: GAUCACA (DNA:RNA)
# RNA: B3 RNA with G26A, A27U, G28C, U29A
# DNA 1: CAATCTGAATTCCGGTCTCCC
# DNA 2: TGGTGGCTACGACGGGATT
# B7: GAUCCGG (DNA:RNA)
# RNA: B1 RNA with A25G, C26A, U28C, A29C, U30G
# DNA 1: CAATCTGAATTCCGGTCTCCC
# DNA 2: TGGTGGCTACGACGGGATT
# B8: CUUCGGA (DNA:RNA)
# RNA: B1 RNA with A25C, C26U, U28C, A29G, U30G, G31A
# DNA 1: CAATCTGAATTCCGGTCTCCC
# DNA 2: TGGTGGCTACGACGGGATT
# B9: AUGUGUG (DNA:RNA)
# RNA: B1 RNA with C26U, U27G, A29G
# DNA 1: CAATCTGAATTCCGGTCTCCC
# DNA 2: TGGTGGCTACGACGGGATT
# B10: AUGUGUC (DNA:RNA)
# RNA: B1 RNA with C26U, U27G, A29G, G31C
# DNA 1: CAATCTGAATTCCGGTCTCCC
# DNA 2: TGGTGGCTACGACGGGATT
# B11: AUGUCCC (DNA:RNA)
# RNA: B1 RNA with C26U, U27G, A29C, U30C, G31C
# DNA 1: CAATCTGAATTCCGGTCTCCC
# DNA 2: TGGTGGCTACGACGGGATT
# B12: AUGUGCG (DNA:RNA)
# RNA: B1 RNA with C26U, U27G, A29G, U30C
# DNA 1: CAATCTGAATTCCGGTCTCCC
# DNA 2: TGGTGGCTACGACGGGATT
# B13: AUGUGUU (DNA:RNA)
# RNA: B1 RNA with C26U, U27G, A29G, G31U
# DNA 1: CAATCTGAATTCCGGTCTCCC
# DNA 2: TGGTGGCTACGACGGGATT
# B14: AUGUGCC (DNA:RNA)
# RNA: B1 RNA with C26U, U27G, A29G, U30C, G31C
# DNA 1: CAATCTGAATTCCGGTCTCCC
# DNA 2: TGGTGGCTACGACGGGATT
# B15: CAUACAC (DNA:RNA)
# RNA: B1 RNA with A25C, C26A, U28A, A29C, U30A, G31C
# DNA 1: CAATCTGAATTCCGGTCTCCC
# DNA 2: TGGTGGCTACGACGGGATT
# B16: GUCUAGC (DNA:RNA)
# RNA: B1 RNA with A25G, C26U, U27C, U30G, G31C
# DNA 1: CAATCTGAATTCCGGTCTCCC
# DNA 2: TGGTGGCTACGACGGGATT
# B17: UUCCCGC (DNA:RNA)
# RNA: GGGAGACCGGAAUUCAGAUUGUCCUUCCCGCUUAAAUCCCGUCGUAGCCACCA
# DNA 1: CAATCTGAATTCCGGTCTCCC
# DNA 2: TGGTGGCTACGACGGGATT
# B18: CCCGCGA (DNA:RNA)
# RNA: B17 RNA with U25C, U26C, C28G, C31A
# DNA 1: CAATCTGAATTCCGGTCTCCC
# DNA 2: TGGTGGCTACGACGGGATT
# B19: CAUUCUU (DNA:RNA)
# RNA: B1 RNA with A25C, C26A, A29C, G31U
# DNA 1: CAATCTGAATTCCGGTCTCCC
# DNA 2: TGGTGGCTACGACGGGATT
# B20: AAAGCCC (DNA:RNA)
# RNA: B3 RNA with G25A, G26A, U29C, A31C
# DNA 1: CAATCTGAATTCCGGTCTCCC
# DNA 2: TGGTGGCTACGACGGGATT
# B21: ACGCAUC (DNA:RNA)
# RNA: B1 RNA with U27G, U28C, G31C
# DNA 1: CAATCTGAATTCCGGTCTCCC
# DNA 2: TGGTGGCTACGACGGGATT
# B22: ACGCAUG (DNA:RNA)
# RNA: B1 RNA with U27G, U28C
# DNA 1: CAATCTGAATTCCGGTCTCCC
# DNA 2: TGGTGGCTACGACGGGATT
# B23: ACGCGCA (DNA:RNA)
# RNA: B1 RNA with U27G, U28C, A29G, U30C, G31A
# DNA 1: CAATCTGAATTCCGGTCTCCC
# DNA 2: TGGTGGCTACGACGGGATT
# B24: ACGCGUC (DNA:RNA)
# RNA: B1 RNA with U27G, U28C, A29G, G31C
# DNA 1: CAATCTGAATTCCGGTCTCCC
# DNA 2: TGGTGGCTACGACGGGATT
# B25: ACGCAUA (DNA:RNA)
# RNA: B1 RNA with U27G, U28C, G31A
# DNA 1: CAATCTGAATTCCGGTCTCCC
# DNA 2: TGGTGGCTACGACGGGATT
# B26: ACGCAGA (DNA:RNA)
# RNA: B1 RNA with U27G, U28C, U30G, G31A
# DNA 1: CAATCTGAATTCCGGTCTCCC
# DNA 2: TGGTGGCTACGACGGGATT
# B27: UCAUUGC (DNA:RNA)
# RNA: B17 RNA with U26C, C27A, C28U, C29U
# DNA 1: CAATCTGAATTCCGGTCTCCC
# DNA 2: TGGTGGCTACGACGGGATT
# B28: GAUAGUG (DNA:RNA)
# RNA: B1 RNA with A25G, C26A, U28A, A29G
# DNA 1: CAATCTGAATTCCGGTCTCCC
# DNA 2: TGGTGGCTACGACGGGATT
# B29: CGAUAGA (DNA:RNA)
# RNA: B3 RNA with G25C, G28U, U29A, C30G
# DNA 1: CAATCTGAATTCCGGTCTCCC
# DNA 2: TGGTGGCTACGACGGGATT
# B30: UGGUAUA (DNA:RNA)
# RNA: B1 RNA with A25U, C26G, U27G, G31A
# DNA 1: CAATCTGAATTCCGGTCTCCC
# DNA 2: TGGTGGCTACGACGGGATT
# B31: UGGUAUG (DNA:RNA)
# RNA: B1 RNA with A25U, C26G, U27G
# DNA 1: CAATCTGAATTCCGGTCTCCC
# DNA 2: TGGTGGCTACGACGGGATT
# B32: UGGUAAA (DNA:RNA)
# RNA: B1 RNA with A25U, C26G, U27G, U30A, G31A
# DNA 1: CAATCTGAATTCCGGTCTCCC
# DNA 2: TGGTGGCTACGACGGGATT
# B33: UGGUAGC (DNA:RNA)
# RNA: B17 RNA with U26G, C27G, C28U, C29A
# DNA 1: CAATCTGAATTCCGGTCTCCC
# DNA 2: TGGTGGCTACGACGGGATT
# B34: UGGUAUC (DNA:RNA)
# RNA: B1 RNA with A25U, C26G, U27G, G31C
# DNA 1: CAATCTGAATTCCGGTCTCCC
# DNA 2: TGGTGGCTACGACGGGATT
# B35: UGGUAGA (DNA:RNA)
# RNA: B1 RNA with A25U, C26G, U27G, U30G, G31A
# DNA 1: CAATCTGAATTCCGGTCTCCC
# DNA 2: TGGTGGCTACGACGGGATT
# Molecular target: T1, RBFOX1 RRM RbFoxmut (Fox-RRM*)
# Assay: EMSA; HiTS-Eq, 1 nM pool, 10 min; buffer printed only for the single-RNA assays: 10 mM Tris pH 7.5, 150 mM NaCl, 3.4 mM EDTA, 0.001% NP-40, 30 C
# Details: tags: His6 N-terminal (pET28a); label: 5' 32P
# Summary of the method: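 Relative association constants, normalised to the cognate motif, were derived by comparing read counts of each RNA species with those of the control reaction. The RNA sequenced was the free fraction, separated by 8% native PAGE after a 10 min equilibration in 50 µL of 1 nM 5′-radiolabelled RNA (7 randomized nucleotides) with increasing concentrations of purified wild-type or mutant RbFox RRM.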
row,Binder,binding signal
1,B1,0.125 KA relative to UGCAUGU
2,B2,0.11 KA relative to UGCAUGU
3,B3,0.0995 KA relative to UGCAUGU
4,B4,0.108 KA relative to UGCAUGU
5,B5,0.0992 KA relative to UGCAUGU
6,B6,0.0738 KA relative to UGCAUGU
7,B7,0.06 KA relative to UGCAUGU
8,B8,0.0749 KA relative to UGCAUGU
9,B9,0.443 KA relative to UGCAUGU
10,B10,0.289 KA relative to UGCAUGU
11,B11,0.0715 KA relative to UGCAUGU
12,B12,0.231 KA relative to UGCAUGU
13,B13,0.174 KA relative to UGCAUGU
14,B14,0.372 KA relative to UGCAUGU
15,B15,0.0927 KA relative to UGCAUGU
16,B16,0.0934 KA relative to UGCAUGU
17,B17,0.0732 KA relative to UGCAUGU
18,B18,0.0823 KA relative to UGCAUGU

row,Binder,binding signal
1,B19,0.101 KA relative to UGCAUGU
2,B20,0.066 KA relative to UGCAUGU
3,B21,0.355 KA relative to UGCAUGU
4,B22,0.844 KA relative to UGCAUGU
5,B23,0.15 KA relative to UGCAUGU
6,B24,0.0969 KA relative to UGCAUGU
7,B25,0.152 KA relative to UGCAUGU
8,B26,0.106 KA relative to UGCAUGU
9,B27,0.12 KA relative to UGCAUGU
10,B28,0.126 KA relative to UGCAUGU
11,B29,0.101 KA relative to UGCAUGU
12,B30,0.157 KA relative to UGCAUGU
13,B31,1.27 KA relative to UGCAUGU
14,B32,0.0843 KA relative to UGCAUGU
15,B33,0.102 KA relative to UGCAUGU
16,B34,0.356 KA relative to UGCAUGU
17,B35,0.128 KA relative to UGCAUGU
